HCMV antiviral = human cytomegalovirus inhibition | HFF cells, HCMV-luciferase reporter, 72 h; hits give low values | activity change, negative = inhibition, % at 57.5 µM | 410,000 compounds, 4.5% hits; in the data active means activity change below about -60%; inconclusive means no clear call, values can overlap the other calls; inactive means above about -39%
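HFF cells seeded 16 h at 37C, treated with compounds, infected with luciferase-reporter HCMV at MOI 1 PFU/cell; luciferase read at 72 h post infection, normalized to buffer-only and Salinomycin controls.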
Marburg entry inh = blocks Marburg virus binding to or entry into cells; Potency, µM (doses to about 37.8 µM), for inactives: at the highest dose activity change, negative = inhibition, actives largely listed as inhibitors; AID 540276; 300,000 compounds, 1.8% hits; Marburg virus pseudotyped entry inhibition, cell reporter; calls by dose curve; tested in HEK293 cells; further: potency means the concentration at half of the fitted maximal effect
VACV Venus inh = inhibitors of vaccinia virus (Venus reporter); Vaccinia virus Venus reporter expression, fluorescence; Potency, µM (top dose mostly 36.5 µM), inactives show at the highest dose activity change, negative = inhibition, hits mostly inhibitors; 330,000 compounds, 0.46% hits; calls by dose curve; tested in A549 cells; further: potency means the concentration at half of the fitted maximal effect; nearly all actives have a fitted effect of over 30% in size
Vaccinia mCherry = inhibitors of vaccinia virus infection (mCherry reporter signal) | AID 720579 | Potency, µM (top dose mostly 36.5 µM), for inactives: at the top dose activity change, negative = inhibition, usual class: inhibitors | Vaccinia virus mCherry reporter infection, fluorescence | 310,000 compounds, 0.63% hits; calls by dose curve; tested in A549 cells; further: potency means the concentration at half of the fitted maximal effect; nearly all actives have a fitted effect of over 35% in size
LASV entry inh = Lassa virus entry inhibition; Lassa virus pseudotype entry inhibition, cell reporter; Potency, µM (series often up to 37.9 µM), for the others: top-dose activity change, negative = inhibition, most hits filed as inhibitors; 300,000 compounds, 1.2% hits; AID 540256; calls by dose curve; tested in HEK293 cells; further: potency means the concentration at half of the fitted maximal effect; nearly all actives have a fitted effect of over 50% in size
FMDV inh = antivirals against foot and mouth disease virus; 410,000 compounds, 1.2% hits; Potency, µM (titrated, usually from 57.9 µM), for the others: top-dose activity change, negative = inhibition, usual class: inhibitors; AID 1159524; FMDV antiviral cell-based qHTS; calls by dose curve; tested in HEK293T cells; further: read-out not given here; potency means the concentration at half of the fitted maximal effect; nearly all actives have a fitted effect of over 45% in size
* marks the source's active call; other numbers are inactive results; i = inactive; ? = inconclusive; · = not tested or not shown; + = active, no number; [ ] = another dose, or the depositor's remark. Sampled rows, rich in hits. Any-hit rate of the full collection: about 6.5%. On the % scale 0 is the no-effect control and ±100 the full control effect.

SMILES	HCMV antiviral	Marburg entry inh	VACV Venus inh	Vaccinia mCherry	LASV entry inh	FMDV inh
COC(=O)C1(C(F)(F)F)N=C(C(F)(F)F)Nc2ccc(Cl)cc21 (centres undefined)	-102*	10%	-9%	-13%	5%	-16%
COc1cc(NC(=O)CCc2c(C)nc3nc(-c4cc(OC)cc(OC)c4)nn3c2C)cc(OC)c1	13	7%[46.1 µM]	-13%	-11%	4%[46.1 µM]	-18%
CCOc1ccccc1NC(=S)/C(=C(\[O-])c1ccc2c(c1)OCCO2)[n+]1ccc(CC)cc1	26	7.3µM*	·	·	12%	2%
Cc1noc(-c2ccc(NCc3ccccc3)c([N+](=O)[O-])c2)n1	53	24%[46.1 µM]	-6%	-14%	19%[46.1 µM]	42%
Cc1ccc(/C=C2\C(=O)NC(=O)N(Cc3ccccc3Cl)C2=O)o1	125	·	·	·	·	32µM*
CCN1CCCC1CNC(=O)c1cnn(-c2ncc3c(n2)-c2ccc(OC)cc2CC3)c1C1CC1 (centres undefined)	·	·	-3%	i	·	-8%
Cc1cccc(NC(=O)c2ccc(-c3nc(CSc4ccccc4)c(C)o3)cc2)c1C	-6	·	-26%	?	19%[46.1 µM]	?
Cc1nn(-c2ccccc2)c(N2CCCC2)c1/C=N/NC(=O)c1cccc(S(=O)(=O)Nc2ccc(Cl)cc2)c1	-16	?	?	-13%	?	-4%
COC(=O)CCC(=O)N1CCOCCOCCN(C(=O)CCC(=O)OC)CCOCCOCC1	3	7%	-10%	·	7%	-18%
O=[N+]([O-])c1ccc(-c2ccc(/C=N/Nc3nc(NCc4ccccc4)nc(N4CCOCC4)n3)o2)cc1	-88*	10µM*	-23%	-3%	8%[46.1 µM]	-13%
COc1cc2c(cc1[N+](=O)[O-])-c1ccc([N+](=O)[O-])cc1C2	-68*	·	·	·	·	·
CC1=C(C(=O)OC2CCCC2)C(c2ccccc2Cl)CC(=O)N1 (centres undefined)	-29	-1%[46.1 µM]	-6%[7.34 µM]	-10%[7.34 µM]	-21%[46.1 µM]	0%
COc1cccc(N2CCc3c(C)nc4ccc(Cl)cc4c32)c1	-22	11µM*	?	-17%	?	?
CC1CCCCN1C(=O)Cc1ccc(Cl)cc1 (centres undefined)	40	19%[46.1 µM]	-7%	-12%	19%	0%
CC(C)CN1C(=O)/C(=C/c2ccco2)NC1=S	-39	18%	17%	-4%	?	15%
COC(=O)c1cc(=O)n(CCc2ccccc2)c(=Nc2ccc(F)cc2)s1	-36	·	-5%	11%	·	?
CC1=C(C#N)C(/C=N/OCc2ccc(F)cc2Cl)CC(=O)N1 (centres undefined)	-80*	8%[14.2 µM]	-9%	-17%	?	44%
CCCCn1c(=O)[nH]c(=O)c2c1nc(-c1ccccc1F)n2Cc1ccccc1OC	1	?	-23%	-8%	11µM*	?
C=CCOc1ccc(/C=N\NC(N)=S)cc1	1	·	·	·	·	30%
Clc1ccc(-c2csc3ncnc(Sc4nnnn4-c4ccccc4)c23)cc1	·	·	?	10µM*	·	·
COc1ccc2c(c[n+](C)c3c4cc5c(cc4ccc23)OCO5)c1OC	·	7.3µM*	?	?	4.1µM*	10µM*
CCC(=O)NC(=S)Nc1ccc(-c2nc3ccccc3s2)cc1	78	-22%[46.1 µM]	-17%	·	-17%	3%
O=C(CCl)N1c2ccccc2OCC1c1ccccc1 (centres undefined)	-62*	19%	-7%	i	0%	18µM*
CC1CCCC(C)N1CC(O)COCc1ccccc1 (centres undefined)	?	6.3µM*	-17%	-17%	-29%[46.1 µM]	-14%
COc1cccc(N2CCN(c3c(C#N)c(C(F)(F)F)nn3C)CC2)c1	-94*	?	-24%	·	?	?
SMILES	HCMV antiviral	Marburg entry inh	VACV Venus inh	Vaccinia mCherry	LASV entry inh	FMDV inh
O=C(CSc1nnc(CNC(=O)c2ccccc2)n1-c1cccc(Cl)c1)Nc1ccccc1F	-1	-22%[46.1 µM]	6%	-3%	?	-15%
Cc1c2ccccc2nc2c(F)c(N(C)C)c(F)c(F)c12	16	6%	32%	-8%	-5%	36%
CCn1c(=O)cc(C(=O)OC)sc1=Nc1ccc(F)c(F)c1	146	·	-9%	?	·	32µM*
COc1ccccc1NS(=O)(=O)c1cc(N2Cc3ccccc3C2=N)ccc1N1CCOCC1	?	7.1µM*	-13%	-11%	?	26%
CCOc1cc(C(Nc2cc(C)ccn2)c2ccc3cccnc3c2O)ccc1OC (centres undefined)	-97*	?	-9%[7.34 µM]	i[7.34 µM]	5.6µM*	-18%
CC1CCN(CCCNC(=O)c2cc(Sc3ccc(F)cc3)nc3ccccc23)CC1	-65*	·	-16%	i	-23%[46.1 µM]	-17%
COc1ccc(NC(=O)c2oc3ccccc3c2NC(=O)C23CC4CC(CC(C4)C2)C3)c(OC)c1	4	8%[46.1 µM]	7%	1%	-9%[46.1 µM]	-9%
CC1(C)NCCN2C(=O)CS[C@H]21	·	16%[46.1 µM]	·	·	·	·
O=c1cc(CN2CCCCCC2)nc2sccn12	7	2%[46.1 µM]	-4%	i	0%	-8%
COc1ccc(/C=N/Nc2ccc(C(=O)O)cc2)cc1Br	-35	3.2µM*	-7%	-14%	?	22µM*
CCOC(=O)c1ccc(N=c2sc(C(=O)OC)cc(=O)n2CCCN2CCOCC2)cc1	79	-4%	15%	-2%	·	16µM*
Cn1c(-c2cccc(C(F)(F)F)c2)cc2cnc(Nc3ccc4c(c3)OCCO4)cc21	18	·	·	·	·	·
NC(=S)N/N=C1/CCSc2ccc3ccccc3c21	?	?	?	14µM*	-12%	?
COc1ccc(C(NC(C)=O)c2ccc3cccnc3c2O)c(OC)c1 (centres undefined)	·	?	?	·	6.3µM*	0%
COc1cc2c(c(OC)c1OC)C(c1ccc3c(c1)OCO3)CC(=O)O2 (centres undefined)	-8	·	-5%	i	·	-10%
CS(=O)(=O)Nc1ccccc1C(=O)Nc1cc(Cl)cc(Cl)c1	-103*	?	11µM*	7.9µM*	?	?
CCN(CC(=O)Nc1c(F)cccc1F)C(=O)c1cc(S(=O)(=O)N(CC)CC)ccc1N1CCCCC1	-36	-11%[46.1 µM]	-13%	-11%	?	31%
COC(=O)[C@@H]1[C@@H](CO)[C@@H]2Cn3c(ccc(Br)c3=O)[C@H]1N2CCc1ccccc1	12	·	·	·	·	·
CCCCOc1ccc(C(=O)N(Cc2ccc(C(C)C)cc2)C2CCS(=O)(=O)C2)cc1 (centres undefined)	33	?	-16%	-12%	?	-23%
Cc1cc(N2CCN(C/C=C/c3ccccc3)CC2)n2ncnc2n1	-91*	?	-12%	i	?	·
CC1(C)OC(=O)C2(Cc3ccc(Br)cc3N3CCCCC32)C(=O)O1 (centres undefined)	·	·	-6%	-15%	·	·
CC(C)(C)c1nnc(N/N=C/c2ccccc2O)n(N)c1=O	-102*	?	?	2.8µM*	?	1%

Assay outcomes (PubChem)
